Data from PubChem BioAssay AID1159580 (chemical genetic matrix, 2015).
Among all 5,500 compounds or so, about 2,000 (36%) were called active. Another 18% or so got no clear call; they are omitted. No stated cut-off is given here; in the data, active means normalized growth mostly below about 0.91 (no sharp cut-off); inconclusive means no clear call, values can overlap the other calls; inactive means mostly above about 0.92. The list shows a part of the results.

Test: chemical genetic growth profiling, strain panel (AID 1159580);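 further: tested at 20 µM; growth read once vehicle control cultures reached saturation at 30 °C; 1 = growth at the plate median or of vehicle wells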
Conditions: growth OD

Measured: normalized growth

OC(CCN1CCCC1)(c1ccccc1)C1CCCCC1 (centres undefined)
inactive: S. cerevisiae deletion strains, locus YJR043C, strain POL32, stronger effect = lower value 1.01 | S. cerevisiae deletion strains, locus YJR066W, strain TOR1, stronger effect = lower value 0.973 | S. cerevisiae deletion strains, locus YKL009W, strain mrt4, stronger effect = lower value 0.977 | S. cerevisiae deletion strains, locus YKL068W, stronger effect = lower value 0.985 | S. cerevisiae deletion strains, locus YKL085W, strain MDH1 (second series), stronger effect = lower value 0.977 | S. cerevisiae deletion strains, locus YKL085W, strain MDH1, stronger effect = lower value 0.977 | S. cerevisiae deletion strains, locus YKL160W, strain elf1, stronger effect = lower value 0.975 | S. cerevisiae deletion strains, locus YKL190W, strain CNB1, stronger effect = lower value 0.996 | S. cerevisiae deletion strains, locus YKR001C, strain vps1, stronger effect = lower value 0.985 | S. cerevisiae deletion strains, locus YKR026C, strain gcn3, stronger effect = lower value 0.986 | S. cerevisiae deletion strains, locus YKR091W, strain srl3, stronger effect = lower value 0.992 | S. cerevisiae deletion strains, locus YLL001W, strain dnm1, stronger effect = lower value 0.956 | S. cerevisiae deletion strains, locus YLL026W, stronger effect = lower value 0.974 | S. cerevisiae deletion strains, locus YLL041C, strain sdh2, stronger effect = lower value 0.988 | S. cerevisiae deletion strains, locus YLR027C, strain aat2, stronger effect = lower value 0.969 | S. cerevisiae deletion strains, locus YLR039C, strain RIC1, stronger effect = lower value 1.05 | S. cerevisiae deletion strains, locus YLR058C, strain SHM2, stronger effect = lower value 0.994 | S. cerevisiae deletion strains, locus YLR102C, strain apc9, stronger effect = lower value 0.972 | S. cerevisiae deletion strains, locus YLR113W, strain HOG1, stronger effect = lower value 1 | S. cerevisiae deletion strains, locus YLR221C, strain rsa3, stronger effect = lower value 0.995 | S. cerevisiae deletion strains, locus YLR258W, strain gsy2, stronger effect = lower value 1 | S. cerevisiae deletion strains, locus YLR262C, strain YPT6 (second series), stronger effect = lower value 0.998 | S. cerevisiae deletion strains, locus YLR262C, strain YPT6, stronger effect = lower value 1.07 | S. cerevisiae deletion strains, locus YLR268W, strain sec22, stronger effect = lower value 0.946 | S. cerevisiae deletion strains, locus YLR320W, strain mms22, stronger effect = lower value 0.968 | S. cerevisiae deletion strains, locus YLR330W, strain CHS5, stronger effect = lower value 0.992 | S. cerevisiae deletion strains, locus YLR342W, strain FKS1 (second series), stronger effect = lower value 0.992 | S. cerevisiae deletion strains, locus YLR342W, strain FKS1, stronger effect = lower value 0.963 | S. cerevisiae deletion strains, locus YLR357W, strain rsc2, stronger effect = lower value 0.973 | S. cerevisiae deletion strains, locus YLR370C, strain arc18, stronger effect = lower value 0.972 | S. cerevisiae deletion strains, locus YLR371W, strain rom2, stronger effect = lower value 0.958 | S. cerevisiae deletion strains, locus YLR384C, strain iki3, stronger effect = lower value 0.969 | S. cerevisiae deletion strains, locus YLR418C, strain cdc73, stronger effect = lower value 0.957 | S. cerevisiae deletion strains, locus YML016C, strain PPZ1, stronger effect = lower value 0.991 | S. cerevisiae deletion strains, locus YML032C, strain rad52, stronger effect = lower value 0.97 | S. cerevisiae deletion strains, locus YML120C, strain ndi1, stronger effect = lower value 0.972 | S. cerevisiae deletion strains, locus YML124C, strain tub3, stronger effect = lower value 0.983 | S. cerevisiae deletion strains, locus YMR058W, strain fet3, stronger effect = lower value 0.981 | S. cerevisiae deletion strains, locus YMR078C, strain ctf18, stronger effect = lower value 0.966 | S. cerevisiae deletion strains, locus YMR125W, strain sto1, stronger effect = lower value 1 | S. cerevisiae deletion strains, locus YMR129W, stronger effect = lower value 0.99 | S. cerevisiae deletion strains, locus YMR205C, strain PFK2, stronger effect = lower value 0.985 | S. cerevisiae deletion strains, locus YMR223W, strain ubp8, stronger effect = lower value 0.999 | S. cerevisiae deletion strains, locus YMR231W, strain pep5, stronger effect = lower value 1 | S. cerevisiae deletion strains, locus YMR263W, strain SAP30, stronger effect = lower value 1 | S. cerevisiae deletion strains, locus YMR307W, strain GAS1, stronger effect = lower value 0.991 | S. cerevisiae deletion strains, locus YNL067W, strain RPL9B, stronger effect = lower value 0.998 | S. cerevisiae deletion strains, locus YNL071W, strain lat1, stronger effect = lower value 1.01 | S. cerevisiae deletion strains, locus YNL128W, strain TEP1, stronger effect = lower value 0.982 | S. cerevisiae deletion strains, locus YNL183C, strain NPR1, stronger effect = lower value 0.989 | S. cerevisiae deletion strains, locus YNL209W, strain ssb2, stronger effect = lower value 0.993 | S. cerevisiae deletion strains, locus YNL233W, strain BNI4, stronger effect = lower value 1.01 | S. cerevisiae deletion strains, locus YNL248C, strain rpa49, stronger effect = lower value 1.01 | S. cerevisiae deletion strains, locus YNL250W, strain rad50, stronger effect = lower value 0.967 | S. cerevisiae deletion strains, locus YNL271C, strain bni1, stronger effect = lower value 0.987 | S. cerevisiae deletion strains, locus YNL298W, strain CLA4, stronger effect = lower value 0.97 | S. cerevisiae deletion strains, locus YNL307C, strain MCK1, stronger effect = lower value 0.976 | S. cerevisiae deletion strains, locus YNL322C, strain KRE1 (second series), stronger effect = lower value 0.981 | S. cerevisiae deletion strains, locus YNR049C, strain mso1, stronger effect = lower value 0.998 | S. cerevisiae deletion strains, locus YNR052C, strain pop2, stronger effect = lower value 0.98 | S. cerevisiae deletion strains, locus YOL006C, strain TOP1, stronger effect = lower value 1.02 | S. cerevisiae deletion strains, locus YOL012C, strain htz1 0.758 | S. cerevisiae deletion strains, locus YOL147C, strain pex11, stronger effect = lower value 0.975 | S. cerevisiae deletion strains, locus YOR001W, strain rrp6, stronger effect = lower value 0.965 | S. cerevisiae deletion strains, locus YOR061W, strain CKA2, stronger effect = lower value 0.987 | S. cerevisiae deletion strains, locus YOR069W, strain VPS5, stronger effect = lower value 0.989 | S. cerevisiae deletion strains, locus YOR070C, strain gyp1, stronger effect = lower value 1 | S. cerevisiae deletion strains, locus YOR080W, strain dia2, stronger effect = lower value 0.983 | S. cerevisiae deletion strains, locus YOR083W, strain WHI5, stronger effect = lower value 0.956 | S. cerevisiae deletion strains, locus YOR106W, strain vam3, stronger effect = lower value 0.979 | S. cerevisiae deletion strains, locus YOR136W, strain idh2, stronger effect = lower value 0.982 | S. cerevisiae deletion strains, locus YOR144C, strain elg1, stronger effect = lower value 0.979 | S. cerevisiae deletion strains, locus YOR184W, strain ser1, stronger effect = lower value 0.985 | S. cerevisiae deletion strains, locus YOR231W, strain MKK1, stronger effect = lower value 0.963 | S. cerevisiae deletion strains, locus YOR265W, strain rbl2, stronger effect = lower value 0.988 | S. cerevisiae deletion strains, locus YOR270C, strain vph1, stronger effect = lower value 0.965 | S. cerevisiae deletion strains, locus YOR290C, strain snf2, stronger effect = lower value 1.01 | S. cerevisiae deletion strains, locus YOR316C, strain cot1, stronger effect = lower value 0.97 | S. cerevisiae deletion strains, locus YPL051W, strain arl3, stronger effect = lower value 0.987 | S. cerevisiae deletion strains, locus YPL078C, strain atp4, stronger effect = lower value 0.945 | S. cerevisiae deletion strains, locus YPL106C, strain sse1, stronger effect = lower value 1 | S. cerevisiae deletion strains, locus YPL240C, strain hsp82, stronger effect = lower value 0.978 | S. cerevisiae deletion strains, locus YPL256C, strain CLN2, stronger effect = lower value 1.02 | S. cerevisiae deletion strains, locus YPR119W, strain clb2, stronger effect = lower value 0.981 | S. cerevisiae deletion strains, locus YPR141C, strain kar3, stronger effect = lower value 0.978 | S. cerevisiae deletion strains, locus YPR163C, strain tif3, stronger effect = lower value 0.974 | S. cerevisiae deletion strains, locus YPR167C, strain met16, stronger effect = lower value 0.978 | S. cerevisiae deletion strains, strain wtn01, stronger effect = lower value 0.964 | S. cerevisiae strains, strain wild type, stronger effect = lower value 0.996
